Test results from PubChem BioAssay.
The source made the active and inactive calls. Unless noted, no rule for the calls is given here.

Experiments:
[1] = resazurin metabolic signal in HepG2 cells – cell-based, resazurin fluorescence, 24 h, PK04 Diversity Set, profiling panel (AID 1172); conditions: HepG2 viability, higher = more signal
[2] = budding yeast growth changes without added modifier – OD600, strain BY4716, 24 h, basal condition, primary screen (AID 1173); conditions: S. cerevisiae BY4716 growth, OD600, 24 h; higher = more signal, called active from +8 up or from −8 down
[3] = viability profiling in MM1S myeloma cells – cell-based, resazurin fluorescence, basal, 24 h, PK04 Diversity Set, profiling panel (AID 1174); conditions: higher = more signal, called active from +8 up or from −8 down;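 also: MM1S multiple myeloma cell line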
[4] = target: Dihydroorotate dehydrogenase (quinone), mitochondrial (Plasmodium falciparum (isolate 3D7)) (UniProt Q08210); test: inhibition of P. falciparum DHODH – biochemical, C-terminal His tag, absorbance 600 nm, primary screen (AID 1175); conditions: PfDHODH enzyme, DCIP absorbance 600 nm; higher = more signal, called active from +8 up or from −8 down;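 also: recombinant parasite enzyme with a five histidine tag at its C terminus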
Sequence of Dihydroorotate dehydrogenase (quinone), mitochondrial (Plasmodium falciparum (isolate 3D7)) (Q08210 whole entry, looked up): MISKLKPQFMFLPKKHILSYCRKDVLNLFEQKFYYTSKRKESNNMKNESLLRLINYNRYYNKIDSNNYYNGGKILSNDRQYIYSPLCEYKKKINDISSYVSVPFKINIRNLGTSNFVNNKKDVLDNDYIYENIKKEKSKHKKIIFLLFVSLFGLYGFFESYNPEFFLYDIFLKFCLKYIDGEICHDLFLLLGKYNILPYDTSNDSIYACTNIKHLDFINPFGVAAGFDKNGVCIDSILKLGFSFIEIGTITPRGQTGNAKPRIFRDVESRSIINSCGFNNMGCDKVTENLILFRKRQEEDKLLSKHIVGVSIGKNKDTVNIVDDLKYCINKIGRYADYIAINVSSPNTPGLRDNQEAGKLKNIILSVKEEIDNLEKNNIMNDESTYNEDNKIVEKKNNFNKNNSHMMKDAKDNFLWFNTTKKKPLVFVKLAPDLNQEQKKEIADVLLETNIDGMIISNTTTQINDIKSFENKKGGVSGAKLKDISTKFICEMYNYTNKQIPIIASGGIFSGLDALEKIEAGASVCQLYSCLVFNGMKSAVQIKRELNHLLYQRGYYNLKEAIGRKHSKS

[5] = inhibition of PAO1 biofilm formation – strain PAO1, LB-PBS medium, absorbance 600 nm, primary screen (AID 1176); conditions: P. aeruginosa PAO1 growth/biofilm, A600, 12 h; higher = more signal
[6] = growth modulation of vineyard yeast isolate – strain RM11-1a, OD600, basal, 24 h, primary screen (AID 1177);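 also: cultures grown under basal conditions with no added stressor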; conditions: S. cerevisiae RM11-1a growth, OD600, 24 h; higher = more signal, called active from +8 up or from −8 down
[7] = growth of efflux-deficient E. coli DRC39 – strain DRC39, OD650, 24 h, E. coli filamentation inducers, primary screen (AID 1178);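 also: growth measured as culture turbidity by optical density at 650 nm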; conditions: E. coli DRC39 acrAB, higher = more signal, called active from +8 up or from −8 down
[8] = growth of efflux-deficient E. coli DRC39 – strain DRC39, OD650, 48 h, E. coli filamentation inducers, primary screen (AID 1179);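 also: screen aims at cell division blockers that make cells filament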; conditions: E. coli DRC39 delta-acrAB growth, higher = more signal, called active from +8 up or from −8 down
[9] = viability profiling in RPMI8226 myeloma cells – cell-based, resazurin fluorescence, basal, 24 h, PK04 Diversity Set, profiling panel (AID 1180); conditions: higher = more signal;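 also: RPMI8826 multiple myeloma cell line at 5000 cells per well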
[10] = target: E3 ubiquitin-protein ligase XIAP (Homo sapiens) (UniProt P98170); test: small molecules binding XIAP protein – biophysical, small-molecule microarray, fluorescence 635 nm, primary screen (AID 1181); conditions: higher = more signal;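 also: score merges 667 nm emission and signal to noise over triplicate slides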
Sequence of E3 ubiquitin-protein ligase XIAP (Homo sapiens) (P98170 whole entry, looked up, the tested form may be a part): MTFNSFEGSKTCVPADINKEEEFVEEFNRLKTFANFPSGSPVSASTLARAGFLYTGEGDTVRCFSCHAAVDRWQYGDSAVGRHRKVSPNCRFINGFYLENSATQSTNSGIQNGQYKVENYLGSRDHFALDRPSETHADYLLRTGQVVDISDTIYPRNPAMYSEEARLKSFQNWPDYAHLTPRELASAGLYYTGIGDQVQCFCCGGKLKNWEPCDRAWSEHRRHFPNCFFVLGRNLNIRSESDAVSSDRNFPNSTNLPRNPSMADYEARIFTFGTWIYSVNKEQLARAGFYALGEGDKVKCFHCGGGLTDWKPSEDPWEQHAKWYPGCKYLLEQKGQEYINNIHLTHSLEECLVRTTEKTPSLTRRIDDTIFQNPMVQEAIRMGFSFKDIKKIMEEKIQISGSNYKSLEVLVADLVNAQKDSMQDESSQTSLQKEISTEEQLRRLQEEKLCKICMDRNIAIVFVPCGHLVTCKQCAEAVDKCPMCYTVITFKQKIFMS

[11] = test system: XIP peptide (Xip251-270) binding; test: XIP fragment 251-270 binding compounds – biochemical, small-molecule microarray, fluorescence 635/667 nm, 0.1 µg/mL protein, primary screen (AID 1182); conditions: fluorescent protein binding, 635 nm, higher = more signal, called active from +8 up or from −8 down
XIP peptide (Xip251-270) = test: compounds binding XIP fragment 251-270 – biochemical, small-molecule microarray, fluorescence 635/667 nm, 0.5 µg/mL protein, primary screen (AID 1183); conditions: fluorescence 635 nm, higher = more signal
[12] = blood-stage malaria parasite viability loss – strain 3D7, DAPI fluorescence, 100 nL, primary screen (AID 1184);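 also: parasites grown inside human red blood cells in medium with human serum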; conditions: P. falciparum 3D7 growth, 3 d, higher = more signal
[13] = target: Homeobox protein Hox-A13 (Mus musculus) (UniProt Q62424); test: disruptors of Hoxa13 oligonucleotide interaction – biochemical, fluorescence polarization, labeled oligonucleotide, primary screen (AID 1185); conditions: Hoxa13:DNA binding, 15 min, higher = more signal, called active from +8 up or from −8 down
Sequence of Homeobox protein Hox-A13 (Mus musculus) (Q62424 whole entry, looked up): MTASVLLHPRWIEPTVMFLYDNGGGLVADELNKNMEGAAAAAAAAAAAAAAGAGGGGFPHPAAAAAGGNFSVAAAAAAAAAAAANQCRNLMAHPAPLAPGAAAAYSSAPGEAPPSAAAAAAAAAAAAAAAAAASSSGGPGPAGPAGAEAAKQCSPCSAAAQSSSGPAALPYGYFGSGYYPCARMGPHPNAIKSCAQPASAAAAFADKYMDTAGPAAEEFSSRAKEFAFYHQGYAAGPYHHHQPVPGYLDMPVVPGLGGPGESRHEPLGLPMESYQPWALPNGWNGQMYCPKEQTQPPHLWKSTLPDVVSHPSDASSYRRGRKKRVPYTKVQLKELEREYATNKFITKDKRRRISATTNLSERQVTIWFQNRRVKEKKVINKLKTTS

[14] = blockers of DNA damage checkpoint Chk1 activation – imaging, HeLa, hydroxyurea, phospho-Chk1 antibody, percent positive cells, primary screen (AID 1186); conditions: hydroxyurea-induced phospho-Chk1 immunofluorescence imaging, higher = more signal
[15] = blockers of DNA damage checkpoint Chk1 activation – imaging, HeLa, hydroxyurea, phospho-Chk1 nuclear intensity, primary screen (AID 1187); conditions: hydroxyurea-induced phospho-Chk1 immunofluorescence imaging, higher = more signal

Compound	z-score [1]	z-score [2]	z-score [3]	composite z-score [4]	z-score [5]	z-score [6]	z-score [7]	z-score [8]	z-score [9]	composite z-score [10]	composite z-score [11]	composite z-score (XIP peptide (Xip251-270))	z-score [12]	z-score [13]	z-score [14]	z-score [15]
COCCOC(=O)N1C(=O)[C@@]2(c3cc(C#CC4(O)CCCCCC4)ccc31)[C@H](C(=O)NC[C@H](O)c1ccccc1)[C@H]1C(=O)O[C@H](c3ccccc3)[C@H](c3ccccc3)N1[C@@H]2c1ccc(OCCO)cc1	1.49	0.385 (inactive)	-0.909 (inactive)	-1.38 (inactive)	1.05 (inactive)	2.73 (inactive)	0.608 (inactive)	0.187 (inactive)	0.0705	0.643	-0.274 (inactive)	0.624	-1.19	-0.375 (inactive)	0.0542 (inactive)	0.167 (inactive)
C=CCOC(=O)[C@@H]1[C@H]2C(=O)O[C@H](c3ccccc3)[C@H](c3ccccc3)N2[C@H](c2ccc(OCCOC(=O)[C@H]3C[C@H]4C(=O)N[C@@H](Cc5ccccc5)C(=O)N4[C@H]3c3cccc(OCCO)c3)cc2)[C@@]12C(=O)Nc1ccc(I)cc12	-0.208	-0.215 (inactive)	-1.94 (inactive)	-3.73 (inactive)	0.199 (inactive)	2.13 (inactive)	-0.847 (inactive)	0.573 (inactive)	-1.01	-0.128	2.12 (inactive)	0.813	0.143	6.79 (inactive)	-0.173 (inactive)	0.0575 (inactive)
[N-]=[N+]=NCc1ccccc1C[C@]1(C(=O)NCCN2CCOCC2)N=C(c2ccc(OCCCO)cc2)O[C@H]1c1ccccc1	0.383	-2 (inactive)	-0.0784 (inactive)	-0.603 (inactive)	0.193 (inactive)	-0.65 (inactive)	1.24 (inactive)	0.535 (inactive)	0.166	0.131	0.786 (inactive)	0.817	-2.42	-6.23 (inactive)	0.0479 (inactive)	0.228 (inactive)
COc1ccc([Si](C)(C)[C@@H]2[C@@H](CCO)O[C@]3(C(=O)N(Cc4ccc(N5C(=O)c6ccccc6Oc6ccccc65)cc4)c4ccccc43)[C@H]2C)cc1	0.0213	2.15 (inactive)	-0.848 (inactive)	-0.343 (inactive)	2.88 (inactive)	4.38 (inactive)	0.365 (inactive)	-0.275 (inactive)	-3.07	-0.203	0.89 (inactive)	0.294	-2.77	-1.06 (inactive)	-0.42 (inactive)	-0.394 (inactive)
C=CCC(OC(C)=O)[C@@H]1[C@@H](N(Cc2ccc(-c3ccccc3)cc2)C(=O)c2cccc3ccccc23)c2cc(OCCCO)ccc2N1C(=O)c1ccc2ccccc2n1 (some centres undefined)	-0.253	-0.953 (inactive)	0.0319 (inactive)	-0.178 (inactive)	0.161 (inactive)	-0.909 (inactive)	0.908 (inactive)	0.376 (inactive)	0.131	-0.0282	-0.0607 (inactive)	0.328	-0.714	-1.42 (inactive)	-0.606 (inactive)	-0.368 (inactive)
O=C1NC(=O)C2C1C=CC(C(O)c1ccc3c(c1)OCO3)N2Nc1ccc(Cl)cc1Cl (centres undefined)	-0.996	-14 (active)	-1.33 (inactive)	-0.703 (inactive)	1.38 (inactive)	-0.101 (inactive)	-0.145 (inactive)	-2.73 (inactive)	-0.93	0.205	2.16 (inactive)	0.726	0.576	-5.9 (inactive)	0.629 (inactive)	0.417 (inactive)
[N-]=[N+]=NCc1ccccc1C[C@]1(C(=O)NCCN2CCOCC2)COC(c2ccc(OCCCO)cc2)=N1	-0.801	-1.36 (inactive)	-1.28 (inactive)	0.456 (inactive)	0.535 (inactive)	-0.383 (inactive)	0.786 (inactive)	0.0653 (inactive)	0.106	-0.0125	0.0364 (inactive)	0.258	-2.09	-4.71 (inactive)	-0.327 (inactive)	-0.625 (inactive)
COC(=O)[C@@]1(Cc2ccc(OC)cc2)[C@H]2c3cc(C(=O)N(C)C)n(Cc4cc(F)c(F)c(F)c4)c3C[C@H]2CN1C(=O)c1ccccc1	-1.07	1.83 (inactive)	-2.61 (inactive)	-2.65 (inactive)	4.06 (inactive)	0.726 (inactive)	-0.337 (inactive)	-0.622 (inactive)	-2.32	0.0957	0.0306 (inactive)	0.577	-1.81	-1.93 (inactive)	0.102 (inactive)	-0.186 (inactive)
COC(=O)C(CC#Cc1ccc2c(c1)[C@]1(C(=O)N2)[C@H](C(=O)N2CCc3cc(OC)c(OC)cc3C2)[C@H]2C(=O)O[C@H](c3ccccc3)[C@H](c3ccccc3)N2[C@@H]1c1ccc(OCCO)cc1)C(=O)OC	-0.0956	2.36 (inactive)	-0.229 (inactive)	-6.24 (inactive)	3.55 (inactive)	4.29 (inactive)	-0.538 (inactive)	0.704 (inactive)	-0.0688	0.23	0.916 (inactive)	0.761	-1.76	-10.5 (active)	-0.197 (inactive)	0.277 (inactive)
CC(C)CCC[C@@H](C)[C@H]1CC[C@@]2(C)C3=C(CC[C@]12C)[C@@]1(C)CC[C@H](OC(=O)C(C)(C)C)C(C)(C)C1CC3 (some centres undefined)	0.411	-0.743 (inactive)	0.0609 (inactive)	-2.48 (inactive)	1.65 (inactive)	-4.69 (inactive)	1.41 (inactive)	-0.805 (inactive)	0.662	0.0356	0.434 (inactive)	-0.0722	-1.29	-1.44 (inactive)	-1.13 (inactive)	-1.89 (inactive)
O=C1OCCC=C[C@H]2OC34C=CCN(Cn5nnc6ccccc65)C(=O)[C@H]3N(CCCCCO)C(=O)[C@@H]4C12 (some centres undefined)	-0.444	0.994 (inactive)	0.241 (inactive)	-0.951 (inactive)	-0.0432 (inactive)	0.137 (inactive)	0.672 (inactive)	0.774 (inactive)	0.618	-0.0943	0.282 (inactive)	-0.75	0.561	-4.63 (inactive)	1.09 (inactive)	1.08 (inactive)
O=C1CSC(c2cccc([N+](=O)[O-])c2)N1c1ccccc1 (centres undefined)	0.0598	0.483 (inactive)	-0.0906 (inactive)	-0.861 (inactive)	0.199 (inactive)	0.468 (inactive)	0.869 (inactive)	0.869 (inactive)	0.407	-0.0056	0.0504 (inactive)	0.143	0.464	1.07 (inactive)	0.0304 (inactive)	-0.174 (inactive)
NC(=O)NCC#Cc1ccc2c(c1)[C@]1(C(=O)N2)[C@H](c2ccc(O)cc2)N2[C@H](c3ccccc3)[C@H](c3ccccc3)OC(=O)[C@H]2[C@@H]1C(=O)NC[C@H](O)c1ccccc1	0.22	-0.683 (inactive)	0.953 (inactive)	-0.494 (inactive)	-0.136 (inactive)	-0.0444 (inactive)	0.203 (inactive)	0.841 (inactive)	0.82	0.045	-0.0884 (inactive)	-0.294	-0.547	-0.93 (inactive)	-0.186 (inactive)	-0.151 (inactive)
C=C(COC)/C(=C/C[C@@H](OC(=O)c1ccncc1)c1cccc(OCCO)c1)c1cc(C(=O)OC)ccc1OC	-0.114	-18.2 (active)	-0.477 (inactive)	-7.37 (inactive)	0.236 (inactive)	-22.1 (active)	0.802 (inactive)	0.488 (inactive)	0.0987	0.201	0.658 (inactive)	0.657	-2.38	-4.58 (inactive)	0.0182 (inactive)	0.527 (inactive)
COC(=O)C(CC#Cc1ccc2c(c1)[C@]1(C(=O)N2)[C@H](c2ccccc2OCCO)N2[C@H](c3ccccc3)[C@H](c3ccccc3)OC(=O)[C@H]2[C@@H]1C(=O)Nc1nc2ccccc2s1)C(=O)OC	-0.449	1.4 (inactive)	0.699 (inactive)	-8 (inactive)	3.7 (inactive)	2.33 (inactive)	-0.0715 (inactive)	0.172 (inactive)	1.05	0.0264	1.32 (inactive)	0.727	-2	0.787 (inactive)	-0.0918 (inactive)	-0.269 (inactive)
CC(C)c1ccc(NN2C(C(O)c3cccs3)C=CC3C(=O)N(c4ccccc4)C(=O)C32)cc1 (centres undefined)	-1.75	-2.27 (inactive)	-1.73 (inactive)	0.355 (inactive)	0.835 (inactive)	0.883 (inactive)	-0.649 (inactive)	-0.73 (inactive)	-1.14	0.44	0.213 (inactive)	0.499	-0.512	-3.33 (inactive)	0.847 (inactive)	0.219 (inactive)
C=C(/C(=C/C[C@@H](OC(C)=O)c1ccccc1OCCO)c1cnc2ccccc2c1)C(C)C	-1	-1.34 (inactive)	-0.601 (inactive)	-5.68 (inactive)	0.108 (inactive)	0.29 (inactive)	-0.997 (inactive)	-0.667 (inactive)	-0.267	-0.102	0.143 (inactive)	0.339	-2.62	-5.18 (inactive)	0.642 (inactive)	0.0715 (inactive)
CC1CC/C=C\[C@H]2OC34C=CCN(c5ccc(Cl)cc5)C(=O)[C@H]3N(C(CO)C(C)C)C(=O)[C@]4(C)C2C(=O)O1 (some centres undefined)	-0.328	-0.432 (inactive)	0.0849 (inactive)	-2.37 (inactive)	0.109 (inactive)	-0.245 (inactive)	-0.163 (inactive)	0.129 (inactive)	0.399	0.0808	-0.279 (inactive)	0.277	-0.0809	-5.44 (inactive)	-0.466 (inactive)	-0.512 (inactive)
C=CCC(OC(C)=O)[C@@H]1[C@@H](N(Cc2ccc(-c3cccc(C(F)(F)F)c3)o2)C(=O)c2cccc3ccccc23)c2cc(OCCCO)ccc2N1C(=O)c1ccc(-c2ccccc2)cc1 (some centres undefined)	-1.02	-0.0033 (inactive)	-1.1 (inactive)	0.821 (inactive)	-0.416 (inactive)	0.0679 (inactive)	0.147 (inactive)	-0.241 (inactive)	-0.851	-0.031	-0.0517 (inactive)	-0.131	-3	-2.39 (inactive)	-0.403 (inactive)	-0.16 (inactive)
